Laboratory results taken from the supplement of paper PMC11732987, “Enantioselective OTUD7B fragment discovery through chemoproteomics screening and high-throughput optimisation” (Communications Chemistry, 2025).

Assays:
Experiment in all cases: log2 ratio of Biotin-Ahx-Ub-VS probe labelling (fragment/DMSO); higher = less target engagement (more negative = stronger competition), active = hit call of the paper (q ≤ 0.05, log2 ratio ≤ -1)
Settings in all cases: compound concentration: 200 uM; treatment time: 3 h
USP19 = target: T1, USP19 (UniProt O94966)
T1 sequence (whole entry): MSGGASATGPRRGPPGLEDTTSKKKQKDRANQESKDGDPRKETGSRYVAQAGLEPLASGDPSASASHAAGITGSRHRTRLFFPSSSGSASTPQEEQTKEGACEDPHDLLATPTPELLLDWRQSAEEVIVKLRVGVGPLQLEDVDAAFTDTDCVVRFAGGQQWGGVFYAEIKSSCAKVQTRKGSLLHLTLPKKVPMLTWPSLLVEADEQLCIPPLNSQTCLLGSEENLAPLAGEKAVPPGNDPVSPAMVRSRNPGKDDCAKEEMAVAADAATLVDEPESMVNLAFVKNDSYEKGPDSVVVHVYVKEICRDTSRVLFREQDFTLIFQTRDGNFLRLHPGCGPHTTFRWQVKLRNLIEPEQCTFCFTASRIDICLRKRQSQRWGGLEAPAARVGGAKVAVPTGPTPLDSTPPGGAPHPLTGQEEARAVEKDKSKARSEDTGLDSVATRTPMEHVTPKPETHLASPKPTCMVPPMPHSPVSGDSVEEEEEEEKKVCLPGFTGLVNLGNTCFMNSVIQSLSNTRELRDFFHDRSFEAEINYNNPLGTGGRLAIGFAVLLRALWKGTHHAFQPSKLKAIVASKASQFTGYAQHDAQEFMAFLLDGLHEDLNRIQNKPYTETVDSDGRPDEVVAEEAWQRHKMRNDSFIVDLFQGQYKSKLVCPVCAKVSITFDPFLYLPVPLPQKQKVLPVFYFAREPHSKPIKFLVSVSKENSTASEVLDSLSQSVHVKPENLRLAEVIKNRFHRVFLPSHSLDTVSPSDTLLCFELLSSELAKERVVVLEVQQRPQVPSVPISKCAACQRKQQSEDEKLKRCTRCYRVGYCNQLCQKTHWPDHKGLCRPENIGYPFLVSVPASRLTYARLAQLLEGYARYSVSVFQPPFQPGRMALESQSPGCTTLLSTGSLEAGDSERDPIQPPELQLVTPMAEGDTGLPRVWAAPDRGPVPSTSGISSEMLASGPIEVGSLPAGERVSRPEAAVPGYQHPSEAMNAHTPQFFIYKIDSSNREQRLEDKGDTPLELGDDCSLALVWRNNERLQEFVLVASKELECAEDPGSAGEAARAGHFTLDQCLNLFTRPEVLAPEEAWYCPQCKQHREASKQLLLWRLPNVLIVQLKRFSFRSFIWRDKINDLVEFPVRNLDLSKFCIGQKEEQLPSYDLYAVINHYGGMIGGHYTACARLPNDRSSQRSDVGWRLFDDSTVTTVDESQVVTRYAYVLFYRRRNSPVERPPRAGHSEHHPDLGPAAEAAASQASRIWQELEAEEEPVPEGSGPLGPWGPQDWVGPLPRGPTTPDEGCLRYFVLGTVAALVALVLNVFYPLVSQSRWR
In short: (§1)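 Labelled DUBs from HEK293T lysate were NeutrAvidin-enriched, digested with LysC and trypsin, and run by diaPASEF LC-MS/MS. Before that, each 495 µg sample in Tris/CHAPS/IGEPAL buffer with protease inhibitors was treated in triplicate with fragment at 200 µM or vehicle for 3 h, then with Biotin-Ahx-Ub-VS at 0.5 µM final for 1 h. Values are average log2 ratios of fragment over vehicle by unpaired t-test, based on global-median-normalised Spectronaut label-free quantities from proteins with ≥2 unique peptides.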

USP22 = target: T2, USP22 (UniProt Q9UPT9)
T2 sequence (whole entry): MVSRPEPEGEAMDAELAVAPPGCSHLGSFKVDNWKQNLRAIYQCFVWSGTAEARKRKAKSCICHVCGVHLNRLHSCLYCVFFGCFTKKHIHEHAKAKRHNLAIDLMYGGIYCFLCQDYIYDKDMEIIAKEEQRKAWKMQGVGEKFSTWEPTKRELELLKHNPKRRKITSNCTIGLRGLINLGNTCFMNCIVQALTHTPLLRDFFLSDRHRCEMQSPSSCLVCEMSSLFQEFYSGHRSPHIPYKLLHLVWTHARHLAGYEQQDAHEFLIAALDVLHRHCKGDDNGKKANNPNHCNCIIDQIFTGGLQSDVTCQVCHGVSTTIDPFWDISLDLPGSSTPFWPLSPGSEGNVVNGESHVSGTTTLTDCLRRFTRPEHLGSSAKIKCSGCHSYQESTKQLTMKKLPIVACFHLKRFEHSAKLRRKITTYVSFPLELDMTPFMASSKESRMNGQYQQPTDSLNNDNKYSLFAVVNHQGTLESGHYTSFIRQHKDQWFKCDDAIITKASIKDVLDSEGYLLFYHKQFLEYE
In short: as §1

USP24 = USP24 (UniProt Q9UPU5)
USP24, sequence (Q9UPU5 whole entry): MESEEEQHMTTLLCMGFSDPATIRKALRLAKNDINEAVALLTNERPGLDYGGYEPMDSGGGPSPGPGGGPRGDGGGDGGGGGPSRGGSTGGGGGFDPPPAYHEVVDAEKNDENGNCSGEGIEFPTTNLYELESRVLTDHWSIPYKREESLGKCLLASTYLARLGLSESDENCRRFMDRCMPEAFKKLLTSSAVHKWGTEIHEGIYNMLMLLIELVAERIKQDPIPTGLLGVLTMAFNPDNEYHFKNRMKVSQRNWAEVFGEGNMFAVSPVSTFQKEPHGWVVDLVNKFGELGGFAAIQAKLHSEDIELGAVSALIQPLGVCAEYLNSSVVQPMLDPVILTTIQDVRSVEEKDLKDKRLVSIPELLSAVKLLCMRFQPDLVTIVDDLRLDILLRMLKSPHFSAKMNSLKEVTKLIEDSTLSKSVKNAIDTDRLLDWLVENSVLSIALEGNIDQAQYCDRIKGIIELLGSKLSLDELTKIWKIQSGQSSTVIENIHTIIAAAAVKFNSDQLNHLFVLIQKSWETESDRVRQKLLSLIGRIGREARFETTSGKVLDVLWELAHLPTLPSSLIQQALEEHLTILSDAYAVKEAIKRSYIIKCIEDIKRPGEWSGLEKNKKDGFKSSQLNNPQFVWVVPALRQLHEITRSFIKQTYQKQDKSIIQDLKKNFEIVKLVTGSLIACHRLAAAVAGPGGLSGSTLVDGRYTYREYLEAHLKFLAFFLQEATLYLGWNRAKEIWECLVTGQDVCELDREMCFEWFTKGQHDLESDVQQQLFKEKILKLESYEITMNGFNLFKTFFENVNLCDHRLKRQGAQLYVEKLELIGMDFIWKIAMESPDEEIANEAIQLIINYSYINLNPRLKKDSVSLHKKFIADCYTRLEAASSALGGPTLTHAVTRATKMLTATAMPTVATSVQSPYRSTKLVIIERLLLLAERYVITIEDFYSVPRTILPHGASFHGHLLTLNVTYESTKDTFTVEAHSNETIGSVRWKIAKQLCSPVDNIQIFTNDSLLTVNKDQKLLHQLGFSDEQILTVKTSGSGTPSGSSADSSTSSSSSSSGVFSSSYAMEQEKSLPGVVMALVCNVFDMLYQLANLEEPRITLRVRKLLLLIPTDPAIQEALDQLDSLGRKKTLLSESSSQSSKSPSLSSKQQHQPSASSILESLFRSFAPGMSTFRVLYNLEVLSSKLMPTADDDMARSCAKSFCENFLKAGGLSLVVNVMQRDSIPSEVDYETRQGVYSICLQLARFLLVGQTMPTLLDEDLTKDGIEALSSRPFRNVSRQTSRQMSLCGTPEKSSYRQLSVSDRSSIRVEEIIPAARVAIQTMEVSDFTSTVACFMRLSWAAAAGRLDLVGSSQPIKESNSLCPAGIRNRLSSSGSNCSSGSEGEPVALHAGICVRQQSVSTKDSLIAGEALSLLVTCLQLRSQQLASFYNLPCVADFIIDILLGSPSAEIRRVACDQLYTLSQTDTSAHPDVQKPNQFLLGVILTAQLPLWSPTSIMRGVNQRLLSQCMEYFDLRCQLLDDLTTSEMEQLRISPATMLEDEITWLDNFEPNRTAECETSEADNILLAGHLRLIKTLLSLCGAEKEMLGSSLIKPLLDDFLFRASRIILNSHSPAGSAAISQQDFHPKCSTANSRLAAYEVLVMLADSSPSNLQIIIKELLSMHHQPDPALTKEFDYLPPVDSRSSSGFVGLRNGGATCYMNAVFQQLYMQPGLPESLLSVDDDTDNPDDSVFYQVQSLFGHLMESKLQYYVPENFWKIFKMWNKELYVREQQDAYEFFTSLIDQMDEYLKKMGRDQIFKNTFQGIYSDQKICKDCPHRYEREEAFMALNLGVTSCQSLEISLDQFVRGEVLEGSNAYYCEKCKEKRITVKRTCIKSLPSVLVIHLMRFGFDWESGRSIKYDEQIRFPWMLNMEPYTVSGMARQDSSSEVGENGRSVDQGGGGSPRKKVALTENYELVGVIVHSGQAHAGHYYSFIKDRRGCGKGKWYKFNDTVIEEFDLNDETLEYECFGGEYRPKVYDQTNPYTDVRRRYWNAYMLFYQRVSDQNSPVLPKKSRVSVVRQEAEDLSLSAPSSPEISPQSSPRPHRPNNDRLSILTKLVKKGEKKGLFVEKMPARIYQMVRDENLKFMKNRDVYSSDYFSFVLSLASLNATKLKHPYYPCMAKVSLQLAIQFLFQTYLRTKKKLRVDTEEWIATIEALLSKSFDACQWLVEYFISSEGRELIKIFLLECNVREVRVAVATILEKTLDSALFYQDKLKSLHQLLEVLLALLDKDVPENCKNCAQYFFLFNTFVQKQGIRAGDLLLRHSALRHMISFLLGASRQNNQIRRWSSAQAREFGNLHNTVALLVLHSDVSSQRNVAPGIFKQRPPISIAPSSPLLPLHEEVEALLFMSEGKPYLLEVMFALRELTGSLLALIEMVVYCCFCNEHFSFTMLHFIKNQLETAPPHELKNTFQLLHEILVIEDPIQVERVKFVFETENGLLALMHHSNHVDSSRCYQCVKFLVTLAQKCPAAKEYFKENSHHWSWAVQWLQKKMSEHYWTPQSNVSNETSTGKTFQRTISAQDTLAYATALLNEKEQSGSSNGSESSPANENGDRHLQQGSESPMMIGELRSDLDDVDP
In short: as §1

USP25 = target: T3, USP25 (UniProt Q9UHP3)
T3 sequence (whole entry): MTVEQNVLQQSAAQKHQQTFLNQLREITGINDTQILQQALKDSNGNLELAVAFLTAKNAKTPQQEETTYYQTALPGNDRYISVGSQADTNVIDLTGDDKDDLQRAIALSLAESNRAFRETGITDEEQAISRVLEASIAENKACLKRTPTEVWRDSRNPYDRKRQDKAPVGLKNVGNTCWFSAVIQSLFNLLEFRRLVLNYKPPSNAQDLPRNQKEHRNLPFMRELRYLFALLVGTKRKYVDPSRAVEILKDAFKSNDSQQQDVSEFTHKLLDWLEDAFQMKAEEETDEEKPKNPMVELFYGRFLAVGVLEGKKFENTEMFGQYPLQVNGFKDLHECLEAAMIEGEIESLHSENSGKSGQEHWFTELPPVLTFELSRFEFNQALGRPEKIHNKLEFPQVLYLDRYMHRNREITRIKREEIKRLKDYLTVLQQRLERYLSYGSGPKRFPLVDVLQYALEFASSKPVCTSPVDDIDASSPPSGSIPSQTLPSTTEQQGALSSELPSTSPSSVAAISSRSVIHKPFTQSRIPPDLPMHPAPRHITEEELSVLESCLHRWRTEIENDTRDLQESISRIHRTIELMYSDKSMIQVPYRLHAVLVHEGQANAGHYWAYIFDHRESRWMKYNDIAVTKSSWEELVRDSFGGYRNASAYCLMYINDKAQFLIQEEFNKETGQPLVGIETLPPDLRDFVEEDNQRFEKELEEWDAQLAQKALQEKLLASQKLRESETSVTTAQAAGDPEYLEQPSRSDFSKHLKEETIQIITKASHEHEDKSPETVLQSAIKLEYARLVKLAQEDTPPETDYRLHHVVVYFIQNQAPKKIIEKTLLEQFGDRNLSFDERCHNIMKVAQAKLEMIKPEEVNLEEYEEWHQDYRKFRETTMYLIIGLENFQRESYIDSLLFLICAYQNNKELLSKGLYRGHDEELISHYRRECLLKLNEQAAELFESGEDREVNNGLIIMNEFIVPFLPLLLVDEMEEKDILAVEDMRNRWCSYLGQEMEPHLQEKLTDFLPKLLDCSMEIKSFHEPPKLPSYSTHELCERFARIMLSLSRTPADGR
In short: as §1

USP28 = target: T4, USP28 (UniProt Q96RU2)
T4 sequence (whole entry): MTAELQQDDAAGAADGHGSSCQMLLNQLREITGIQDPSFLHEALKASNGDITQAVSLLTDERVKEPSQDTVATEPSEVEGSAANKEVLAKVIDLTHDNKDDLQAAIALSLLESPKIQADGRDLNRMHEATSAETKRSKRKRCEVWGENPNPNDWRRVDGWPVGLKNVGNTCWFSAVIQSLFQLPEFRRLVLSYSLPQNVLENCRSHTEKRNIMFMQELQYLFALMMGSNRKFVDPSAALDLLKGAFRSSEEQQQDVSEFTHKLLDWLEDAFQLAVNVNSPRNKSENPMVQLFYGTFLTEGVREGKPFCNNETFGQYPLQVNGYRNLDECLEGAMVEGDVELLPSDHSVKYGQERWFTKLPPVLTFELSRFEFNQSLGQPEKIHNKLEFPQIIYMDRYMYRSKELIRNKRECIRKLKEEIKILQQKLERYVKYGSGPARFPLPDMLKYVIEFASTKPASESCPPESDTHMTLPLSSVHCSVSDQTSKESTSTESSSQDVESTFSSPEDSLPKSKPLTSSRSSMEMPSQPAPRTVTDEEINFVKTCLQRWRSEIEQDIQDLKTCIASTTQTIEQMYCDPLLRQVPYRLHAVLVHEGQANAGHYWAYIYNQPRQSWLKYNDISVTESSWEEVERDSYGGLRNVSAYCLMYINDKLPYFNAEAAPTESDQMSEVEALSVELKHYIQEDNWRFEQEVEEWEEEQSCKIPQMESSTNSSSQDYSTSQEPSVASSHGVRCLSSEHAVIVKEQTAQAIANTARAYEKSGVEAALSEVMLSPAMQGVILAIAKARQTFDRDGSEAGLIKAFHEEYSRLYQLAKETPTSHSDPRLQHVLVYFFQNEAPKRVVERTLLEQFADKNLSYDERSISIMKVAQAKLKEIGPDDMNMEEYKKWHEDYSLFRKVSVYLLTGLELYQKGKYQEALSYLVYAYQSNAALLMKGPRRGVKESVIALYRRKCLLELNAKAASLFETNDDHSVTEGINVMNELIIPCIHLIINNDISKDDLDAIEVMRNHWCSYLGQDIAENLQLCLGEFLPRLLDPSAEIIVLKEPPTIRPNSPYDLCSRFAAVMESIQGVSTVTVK
In short: as §1

Measured: log2 ratio of Biotin-Ahx-Ub-VS probe labelling

O=C(CCl)N1CCC(C(=O)N2CCCCCC2)CC1
inactive: USP19 -0.129 | USP22 -0.145 | USP24 -0.141 | USP25 -0.0854 | USP28 -0.307
